Data as given in PubChem BioAssay (NCATS).
Inconclusive results are not listed. Where a call stands in place of a potency, no number is given. The source made the active and inactive calls. Calls come from the whole dose curve; as a rule, active = well fitted curve in the direction sought with a large enough effect; inconclusive = small, poorly fitted or top-dose-only effect, or another doubt; inactive = no such curve, though single readings can be large; an effect the other way counts as inactive or inconclusive. Where a SMILES comes first, the peptide text is derived from it. [ ]: non-standard residue; d: D form. pGlu = O=C1CC[C@@H](C(=O)O)N1

Molecular target: Protein phosphatase 1D (Homo sapiens) (UniProt O15297)
Assay: Rhodamine-PBP qHTS Assay for Modulators of WT P53-Induced Phosphatase 1 (WIP1) (AID 1347425)
Conditions: recombinant WIP1, Rhodamine-PBP phosphate fluorescence, real-time; series mostly up to 57.5 µM
Outline: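 WIP1 (5 nM final) was preincubated with compound for 1 hour at room temperature. It then dephosphorylated 10 uM VEPPL-pS-QETFS peptide in Tris-HCl pH 7.5 with 30 mM MgCl2. Released Pi was detected by 10 uM Rh-PBP fluorescence (ex 525/em 598 nm) read at 1-min intervals for 11 min, as delta f1 - f0.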

Sequence of Protein phosphatase 1D (Homo sapiens) (O15297 whole entry, looked up): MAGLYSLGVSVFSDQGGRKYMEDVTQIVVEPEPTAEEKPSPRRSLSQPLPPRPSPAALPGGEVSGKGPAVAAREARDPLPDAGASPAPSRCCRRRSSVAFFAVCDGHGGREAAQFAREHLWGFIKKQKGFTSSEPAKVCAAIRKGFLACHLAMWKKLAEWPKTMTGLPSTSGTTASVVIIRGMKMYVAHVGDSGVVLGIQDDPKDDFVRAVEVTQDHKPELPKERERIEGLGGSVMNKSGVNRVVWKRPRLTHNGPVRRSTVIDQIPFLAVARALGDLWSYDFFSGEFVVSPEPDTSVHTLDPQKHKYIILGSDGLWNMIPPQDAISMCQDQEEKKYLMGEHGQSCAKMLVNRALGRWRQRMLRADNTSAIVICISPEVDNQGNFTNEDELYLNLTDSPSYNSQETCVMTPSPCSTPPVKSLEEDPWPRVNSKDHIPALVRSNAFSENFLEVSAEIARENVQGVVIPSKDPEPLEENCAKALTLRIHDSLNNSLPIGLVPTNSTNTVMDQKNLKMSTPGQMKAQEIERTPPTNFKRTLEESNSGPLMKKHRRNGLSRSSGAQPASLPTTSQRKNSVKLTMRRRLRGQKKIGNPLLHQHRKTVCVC

| SMILES | outcome |
| --- | --- |
| CN(C)CCN1CCN(c2cccc(Cl)c2)C1=O | inactive |
| COc1ccc(-n2nc(CCC(=O)N(C)O)cc2-c2ccc(Cl)cc2)cc1 | inactive |
| O=C1CC2(CCCC2)CC(=O)N1 | inactive |
| CCOC(=O)N1CCC(n2c(=O)[nH]c3cc(Cl)ccc32)CC1 | inactive |
| CC1CCCCN1CCCOC(=O)c1ccc(OC2CCCCC2)cc1 (stereo not given) | inactive |
| COc1cc(/C=C/C(N)=O)cc(OC)c1OC | inactive |
| CC1(C)S[C@@H]2[C@H](NC(=O)C(c3ccccc3)S(=O)(=O)O)C(=O)N2[C@H]1C(=O)O (stereo not given in full) | inactive |
| CCCCOCCOC(=O)c1cccnc1 | inactive |
| O=C(O)CCCC[C@@H]1SC[C@@H]2NC(=O)N[C@@H]21 | inactive |
| CC(=O)OCC[N+](C)(C)C | inactive |
| Nc1ccc([N+](=O)[O-])c(C(F)(F)F)c1 | inactive |
| COC(=O)CCCCC(CCSS/C(CCO)=C(\C)N(C=O)Cc1cnc(C)nc1N)SC(C)=O (stereo not given) | inactive |
| Cc1ccc2ccc(Cl)cc2n1 | inactive |
| O=[N+]([O-])c1ccc(O)c2ncccc12 | inactive |
| C[C@@]12CCC[C@H]1[C@@H]1CC[C@H]3C[C@@H](O)CC[C@]3(C)[C@H]1CC2 | inactive |
| CC(=O)O[C@H]1CC[C@@]2(C)C(=CC[C@@H]3[C@@H]2CC[C@]2(C)C(C(C)=O)=CC[C@@H]32)C1 | inactive |
| CN1CCC(Nc2ncc3ncnc(Nc4ccc(F)c(Cl)c4)c3n2)CC1 | inactive |
| CC(=O)CC/C=C(\C)CC/C=C(\C)CC/C=C(\C)CCC=C(C)C | inactive |

| SMILES | outcome |
| --- | --- |
| O=C(O)CCC(=O)OC[C@@H](NC(=O)C(Cl)Cl)[C@H](O)c1ccc([N+](=O)[O-])cc1 | inactive |
| CN=C(N)NC(=O)Nc1c(C)cccc1C | inactive |
| O=C1CC(c2ccc(Cl)cc2)CC(=O)N1 | inactive |
| CN1CCCN(C(c2ccccc2)c2ccc(Cl)cc2)CC1 (stereo not given) | inactive |
| Nc1c2ccccc2nc2ccccc12 | inactive |
| O=C(CS(=O)Cc1ccco1)NC/C=C\COc1cc(CN2CCCCC2)ccn1 (stereo not given) | inactive |
| O=C(CCCl)NCc1ccccc1 | inactive |
| Cc1cccc(N(C)C(=S)Oc2ccc3c(c2)C2CCC3C2)c1 (stereo not given) | inactive |
| O=C(CCCl)NCCc1ccccc1 | inactive |
| Cc1onc(-c2c(Cl)cccc2Cl)c1C(=O)Cl | inactive |
| COC(=O)c1cc(Cl)c(NC(C)=O)cc1OC | inactive |
| CCCOc1ccc2c(c1)CC[C@@H]1[C@@H]2CC[C@]2(C)C(OC)CC[C@@H]12 (stereo not given in full) | inactive |
| O=C(O)c1ccc(OCCN2CCCCC2)cc1 | inactive |
| CCNC(=O)[C@@H]1CCCN1C(=O)[C@H](CCCN=C(N)N)NC(=O)[C@H](CC(C)C)NC(=O)CNC(=O)[C@H](Cc1ccc(O)cc1)NC(=O)[C@H](CO)NC(=O)[C@H](Cc1c[nH]c2ccccc12)NC(=O)[C@H](Cc1cnc[nH]1)NC(=O)[C@@H]1CCC(=O)N1 ([pGlu]HWSYGLRP-NHEt) | inactive |
| [O-][n+]1cccc(/C(Cl)=N/OC[C@@H](O)CN2CCCCC2)c1 | inactive |
| c1ccc2c(c1)CCc1ccccc1N2 | inactive |
| CN1CCC(=C2c3ccccc3CCc3cccnc32)CC1 | inactive |

System: not listed separately
Assay: Primary qHTS for inhibitors of La Crosse Virus (LACV) - induced cell death in SH-SY5Y cells (AID 1508616);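 note: top concentration of the series differs between compounds; higher means more rescue of cells from virus-induced death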
Conditions: SH-SY5Y LACV cytopathicity rescue, ATP luminescence, 6 d; series mostly up to 4.29 µM
Outline: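 Luminescent ATP readout (ATPLite 1step, 5 min room temperature) measured rescue from LACV-induced death after 6 days of infection at 0.01 MOI; normalized to infected DMSO wells and uninfected DMSO wells.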

| SMILES | outcome |
| --- | --- |
| O=C1CC2(CCCC2)CC(=O)N1 | inactive |
| CCOC(=O)N1CCC(n2c(=O)[nH]c3cc(Cl)ccc32)CC1 | inactive |
| CCCCCOc1ccc(C2SC(=O)NC2=O)cc1OCC (stereo not given) | inactive |
| CCc1cc(S(=O)(=O)O)c2cc(C(C)C)cccc1-2 | inactive |
| CN1CCC(=C2c3ccccc3CCc3cccnc32)CC1 | inactive |

Molecular target: Calcium and integrin-binding protein 1 (Homo sapiens) (UniProt Q99828)
Assay: Primary qHTS for Identification of Calcium Integrin Binding Protein 1 (CIB1) Competitor (AID 1508620);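 note: GST tagged CIB1 binding a fluorescein labelled alphaIIb integrin peptide tracer; top concentration of the series differs between compounds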
Conditions: CIB1-GST / FITC-alphaIIb peptide fluorescence polarization; series mostly up to 114 µM
Outline: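 Fluorescence polarization competition: CIB1-GST (1 uM final) preincubated with compound 15 min at room temperature, then FITC-labeled alphaIIb peptide (100 nM final) added for another 15 min. Polarization read at Ex 480/Em 540.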

Sequence of Calcium and integrin-binding protein 1 (Homo sapiens) (Q99828 whole entry, looked up): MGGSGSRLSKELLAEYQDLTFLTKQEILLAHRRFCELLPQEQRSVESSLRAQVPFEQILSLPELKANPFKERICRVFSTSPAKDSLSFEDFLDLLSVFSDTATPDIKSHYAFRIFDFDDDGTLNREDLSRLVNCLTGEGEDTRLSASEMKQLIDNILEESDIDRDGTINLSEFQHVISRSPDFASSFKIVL

| SMILES | Potency |
| --- | --- |
| CN(C)CCN1CCN(c2cccc(Cl)c2)C1=O | inactive |
| COc1ccc(-n2nc(CCC(=O)N(C)O)cc2-c2ccc(Cl)cc2)cc1 | inactive |
| CCOC(=O)N1CCC(n2c(=O)[nH]c3cc(Cl)ccc32)CC1 | inactive |
| CC1CCCCN1CCCOC(=O)c1ccc(OC2CCCCC2)cc1 (stereo not given) | inactive |
| COc1cc(/C=C/C(N)=O)cc(OC)c1OC | inactive |
| CC1(C)S[C@@H]2[C@H](NC(=O)C(c3ccccc3)S(=O)(=O)O)C(=O)N2[C@H]1C(=O)O (stereo not given in full) | inactive |
| CCCCCOc1ccc(C2SC(=O)NC2=O)cc1OCC (stereo not given) | inactive |
| CCCCOCCOC(=O)c1cccnc1 | inactive |
| O=C(O)CCCC[C@@H]1SC[C@@H]2NC(=O)N[C@@H]21 | inactive |
| CC(=O)OCC[N+](C)(C)C | inactive |
| Nc1ccc([N+](=O)[O-])c(C(F)(F)F)c1 | inactive |
| COC(=O)CCCCC(CCSS/C(CCO)=C(\C)N(C=O)Cc1cnc(C)nc1N)SC(C)=O (stereo not given) | inactive |
| Cc1ccc2ccc(Cl)cc2n1 | inactive |
| C[C@@]12CCC[C@H]1[C@@H]1CC[C@H]3C[C@@H](O)CC[C@]3(C)[C@H]1CC2 | inactive |
| CC(=O)O[C@H]1CC[C@@]2(C)C(=CC[C@@H]3[C@@H]2CC[C@]2(C)C(C(C)=O)=CC[C@@H]32)C1 | inactive |
| CN1CCC(Nc2ncc3ncnc(Nc4ccc(F)c(Cl)c4)c3n2)CC1 | inactive |
| CCc1cc(S(=O)(=O)O)c2cc(C(C)C)cccc1-2 | inactive |
| CC(=O)CC/C=C(\C)CC/C=C(\C)CC/C=C(\C)CCC=C(C)C | inactive |

| SMILES | Potency |
| --- | --- |
| O=C(O)CCC(=O)OC[C@@H](NC(=O)C(Cl)Cl)[C@H](O)c1ccc([N+](=O)[O-])cc1 | inactive |
| CN=C(N)NC(=O)Nc1c(C)cccc1C | inactive |
| O=C1CC(c2ccc(Cl)cc2)CC(=O)N1 | inactive |
| CN1CCCN(C(c2ccccc2)c2ccc(Cl)cc2)CC1 (stereo not given) | inactive |
| Nc1c2ccccc2nc2ccccc12 | inactive |
| O=C(CS(=O)Cc1ccco1)NC/C=C\COc1cc(CN2CCCCC2)ccn1 (stereo not given) | inactive |
| O=C(CCCl)NCc1ccccc1 | inactive |
| Cc1cccc(N(C)C(=S)Oc2ccc3c(c2)C2CCC3C2)c1 (stereo not given) | inactive |
| O=C(CCCl)NCCc1ccccc1 | inactive |
| Cc1onc(-c2c(Cl)cccc2Cl)c1C(=O)Cl | inactive |
| COC(=O)c1cc(Cl)c(NC(C)=O)cc1OC | inactive |
| CCCOc1ccc2c(c1)CC[C@@H]1[C@@H]2CC[C@]2(C)C(OC)CC[C@@H]12 (stereo not given in full) | inactive |
| O=C(O)c1ccc(OCCN2CCCCC2)cc1 | inactive |
| CCNC(=O)[C@@H]1CCCN1C(=O)[C@H](CCCN=C(N)N)NC(=O)[C@H](CC(C)C)NC(=O)CNC(=O)[C@H](Cc1ccc(O)cc1)NC(=O)[C@H](CO)NC(=O)[C@H](Cc1c[nH]c2ccccc12)NC(=O)[C@H](Cc1cnc[nH]1)NC(=O)[C@@H]1CCC(=O)N1 ([pGlu]HWSYGLRP-NHEt) | inactive |
| [O-][n+]1cccc(/C(Cl)=N/OC[C@@H](O)CN2CCCCC2)c1 | inactive |
| c1ccc2c(c1)CCc1ccccc1N2 | inactive |
| CN1CCC(=C2c3ccccc3CCc3cccnc32)CC1 | inactive |
